{"source": "PubChem BioAssay AID504441", "about": "(Broad Institute, 2011)", "note": "The whole screen tested about 310,000 compounds, of which about 1,300 (0.42%) were called active. The sample holds actives, similar compounds and a random draw of the others, so the mix is not that of the screen. Unmarked numbers belong to inactive results. Cut-off read from the data, not from the text of the source: active = inhibition above about 50%; inactive = the rest."}
{"target": "Dual specificity tyrosine-phosphorylation-regulated kinase 1A (Rattus norvegicus) (UniProt Q63470)", "test": "rat Dyrk1A kinase inhibitors, primary screen, biochemical, single point, plate reader (AID 504441);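 note: plate controls were vehicle with enzyme for no effect and no enzyme for full effect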", "conditions": "ADP-Glo luminescence, NFATc1 peptide, at 12.5 µM, active compounds read high"}
{"smiles": "O=C(NNC(=O)c1ccccc1O)c1ccccc1O", "inhibition": "-1.63%"}
{"smiles": "COc1ccc(S(=O)(=O)N(C)C[C@H]2Oc3ccc(NS(=O)(=O)c4cccs4)cc3CC(=O)N([C@H](C)CO)C[C@H]2C)cc1", "inhibition": "55.4% (active)"}
{"smiles": "O=C(Nc1cccc(Br)c1)C1CC(=O)N(C2CCCC2)C1", "note": "(stereo not drawn)", "inhibition": "-2.1%"}
{"smiles": "O=C(Nc1cccc2ncccc12)c1ccc(-c2ccc(Cl)cc2Cl)o1", "inhibition": "12.4%"}
{"smiles": "NNC(=O)c1nnn(-c2nonc2N)c1CN1CCCC1", "inhibition": "15.1%"}
{"smiles": "CNN/C(N=Cc1ccc([N+](=O)[O-])s1)=N\\S(=O)(=O)c1cc(C)c(Cl)cc1SCc1ccccc1", "inhibition": "1.25%"}
{"smiles": "O=C(NCC1CCCCC1)NCC1CCCCC1", "inhibition": "7.91%"}
{"smiles": "COc1ccc(Nc2ccc3ccccc3c2)cc1", "inhibition": "-0.0929%"}
{"smiles": "O=C1/C(=C\\c2ccc([N+](=O)[O-])cc2)CS(=O)(=O)C/C1=C/c1ccc([N+](=O)[O-])cc1", "inhibition": "2.21%"}
{"smiles": "Cc1ccc(S(=O)(=O)N2CCN(C(=O)COC(=O)/C=C/c3cccc(Cl)c3)CC2)c(C)c1", "inhibition": "2.98%"}
{"smiles": "O=C(O)c1ccc(NN=CC2=C(N3CCOCC3)/C(=C/c3ccccc3)CC2)cc1", "inhibition": "17.6%"}
{"smiles": "CC(=O)C1C(c2ccc(Cl)cc2)NC(=O)NC1(O)C(F)(F)F", "note": "(stereo not drawn)", "inhibition": "57.4% (active)"}
{"smiles": "CN(CCc1ccccc1)C(=O)c1cccc(NC(=O)Cc2cccc(NC(=O)C3CCCN(C(=O)C4CCC4)C3)c2)c1", "note": "(stereo not drawn)", "inhibition": "-0.693%"}
{"smiles": "COc1ccc2[nH]c(C)c(CCN(Cc3cccs3)C(=S)Nc3ccccc3OC)c2c1", "inhibition": "57.4% (active)"}
{"smiles": "CCOC(=O)Cn1c(-c2cccnc2Cl)nc2ccccc21", "inhibition": "80.1% (active)"}
{"smiles": "O=[N+]([O-])c1ccccc1/C=N/n1c(COc2ccccc2)n[nH]c1=S", "inhibition": "-1.54%"}
{"smiles": "CCOC(=O)N(Cc1ccccc1)C1CC1", "inhibition": "-0.945%"}
{"smiles": "O=C(CC1SCCNC1=O)Nc1ccc(Cl)c(Cl)c1", "note": "(stereo not drawn)", "inhibition": "-4.03%"}
{"smiles": "N#Cc1cccc(CN2CCC(=O)N(CCO)CC2)c1", "inhibition": "12.9%"}
{"smiles": "CC(C)Sc1nc(N)nc2c1ncn2C1OC(CO)C(O)C1O", "note": "(stereo not drawn)", "inhibition": "-4.63%"}
{"smiles": "C=C(C)Cn1c(N2CCN(CC)CC2)nc2c1c(=O)[nH]c(=O)n2C", "inhibition": "55.9% (active)"}
{"smiles": "O=C(NCCC1=CCCCC1)c1ccc(-n2cncn2)cc1", "inhibition": "4.88%"}
{"smiles": "COc1ccccc1C(=O)c1ccccc1C(=O)c1ccccc1", "inhibition": "1.1%"}
{"smiles": "O=[N+]([O-])c1ccc(NS(=O)(=O)c2ccccc2)c(Cl)c1", "inhibition": "-7.67%"}
{"smiles": "CCn1c(=O)c2cc(C(=O)Nc3cccc(C(C)=O)c3)sc2c2ccccc21", "inhibition": "-0.698%"}
{"smiles": "CCc1nnc(NC(=O)c2cc(S(=O)(=O)N3CCN(CC)CC3)ccc2Cl)s1", "inhibition": "7.13%"}
{"smiles": "CCOC(=O)C1C(c2ccc(O)cc2)NC(=O)NC1(O)C(F)(F)F", "note": "(stereo not drawn)", "inhibition": "2.32%"}
{"smiles": "COc1ccc(OC)c(Cc2cnc3nc(N)nc(N)c3c2C)c1", "inhibition": "-1.98%"}
